Data from PubChem BioAssay (NCATS).
Records with an inconclusive call do not appear. Calls of active or inactive are those of the source. Unless noted, calls follow the shape of the dose curve; as a rule, active = well fitted curve in the direction sought with a large enough effect; inconclusive = small, poorly fitted or top-dose-only effect, or another doubt; inactive = no such curve, though single readings can be large; an effect the other way counts as inactive or inconclusive.

How the values were obtained:
[1] = target: Lysosomal acid glucosylceramidase (Homo sapiens) (UniProt P04062); experiment: Glucocerebrosidase-p2 (AID 348; in the data active = potency below about 10 µM; also: potency is read from the fitted curve at half-maximal effect); settings: purified GBA, blue fluorogenic substrate, 40 min
In short: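 Normal human glucocerebrosidase (0.2 nM) with blue fluorogenic substrate (80 uM final) in citrate/phosphate pH 5.9 with 10mM sodium taurocholate, 0.01% tween-20; 40 min RT, NaOH/glycine stop; fluorescence Ex 365/Em 440; AC50 from a titration from 0.6 nM upwards.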

[2] = AP1 Signaling Pathway (AID 357; active = well fitted curve in either direction with a large enough effect, not every such curve was filed as active; also: % is scaled to controls: 0 for no effect and ±100 for the full control effect); settings: ME-180 AP-1-bla reporter, EGF-induced, beta-lactamase ratio, 5 h; at 7.69 µM (top of the series) unless noted
In short: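 ME-180 cells with beta-lactamase reporter under AP-1 response element, stimulated with EC50 EGF; compounds tested in titration series, 5 h at 37 °C. CCF4 substrate added 2.5 h at room temperature; 460/530 nm emission ratio gave %activity and AC50.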

[3] = target: Cytochrome P450 1A2 (Homo sapiens) (UniProt P05177); experiment: p450-cyp1a2 (AID 410; calls by dose curve; also: potency is read from the fitted curve at half-maximal effect); settings: recombinant CYP1A2, luciferin-ME demethylation, luminescence; series mostly up to 57 µM
In short: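 Read-out is luminescence from luciferin produced by CYP1A2 demethylation of Luciferin-ME (100uM, at Km). Detection reagent stopped the 60 min NADPH-dependent reaction; signals were normalized to 57 uM furafylline.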

[4] = Stat Signaling Pathway (AID 446; active = well fitted curve in either direction with a large enough effect, not every such curve was filed as active;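 also: ME-180 cervical cancer cells given 40 pM IL-6 alongside compound; SIE-controlled beta-lactamase reporter measured as 460/530 nm FRET emission ratio; % is scaled to controls: 0 for no effect and ±100 for the full control effect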); settings: ME-180 (cervical carcinoma) SIE beta-lactamase reporter, IL-6 stimulated, 5 h; at 7.69 µM (top of the series) unless noted
In short: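 Normalization used AC90 stimulation (300 pM IL-6) and AC90 inhibition (125 nM pan-JAK inhibitor at 40 pM IL-6). The underlying signal is SIE-driven beta-lactamase in ME-180 cells after 5 h IL-6 exposure with compound.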

[5] = target: Glucocorticoid receptor (Homo sapiens) (UniProt P04150); experiment: GR-GFP Redistribution (AID 450;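 active = compounds whose dose series gives a full or clear partial fitted curve of increased nuclear translocation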; also: potency is read from the fitted curve at half-maximal effect); settings: U2OS GR-GFP nuclear translocation, laser cytometry, 2 h
[6] = target: Glucocorticoid receptor (Homo sapiens) (UniProt P04150); experiment: GR-EFC Redistribution (AID 451; calls by dose curve; also: potency is read from the fitted curve at half-maximal effect); settings: CHO-K1 GR-EFC translocation, beta-gal luminescence, 2 h
In short: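 CHO-K1 cells stably expressing nuclear-localized β-gal enzyme acceptor and GR fused C-terminally to the enzyme donor fragment; ligand-driven nuclear translocation restores β-gal by complementation. Compounds titrated up to 46 uM final, 2 h at 37 °C; luminescence read.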

[7] = target: Mitogen-activated protein kinase 10 (Mus musculus) (UniProt Q61831); experiment: JNK3 AlphaScreen Assay (AID 530; active = well fitted curve in either direction with a large enough effect, not every such curve was filed as active;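 also: kinase came from lysate of stimulated human HepG2 cells; signal reports phosphorylation of biotinylated GST-cJun 1-79 at Ser73 with 10 µM ATP; % is scaled to controls: 0 for no effect and ±100 for the full control effect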); settings: JNK3 lysate, c-Jun phosphorylation; series mostly up to 57.1 µM
In short: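 Biotinylated GST-cJun(1-79) served as substrate for JNK3 in HepG2 lysates stimulated with IL-1beta and TNF-alpha. ATP was 10 uM final, pH 7.6. Ser73 phosphorylation was quantified by AlphaScreen (680 nm excitation).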

[8] = target: 3',5'-cyclic-AMP phosphodiesterase 4B (Homo sapiens) (UniProt Q07343); experiment: qHTS Assay for Inhibitors of PDE-IV (AID 607; active = well fitted activation curve with a large enough effect in the main read-out, with a control signal flat, not every such curve was filed as active; also: % of control where 0% means no effect); settings: HEK293 ACTOne CNG channel cells, membrane potential fluorescence; series mostly up to 22.9 µM
In short: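 HEK293 ACTOne cells with CNG channel (1000/well), endogenous PDE4; membrane potential dye, compounds up to 22.9 uM final. Fluorescence Ex 535/Em 590; RO 20-1724 (100 uM final) as reference.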

[9] = target: Cytochrome P450 3A4 (Homo sapiens) (UniProt P08684); experiment: qHTS Assay for Activators of Cytochrome P450 3A4 (AID 885); settings: recombinant CYP3A4, Luciferin-PPXE luminescence, 60 min; series mostly up to 57.1 µM; also: nearly all actives have a fitted effect of over 65% in size
In short: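 Human CYP3A4 dealkylates Luciferin-PPXE to luciferin, which luciferase detection converts to light. Substrate was at its KM (25uM), buffer 200mM KPO4, reaction 60 min at RT.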

[10] = qHTS Assay for Lipid Storage Modulators (AID 1519; calls by dose curve); settings: Drosophila S3 cells, BODIPY lipid droplet/cell ratio, laser cytometry, cells loaded with oleic acid; for activity change, negative = inhibition: at 57.5 µM (top of the series)
In short: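 Cells seeded at 5,000 per well were treated with compounds over a concentration series and loaded with oleic acid (400 uM, as added). Lipid droplet fluorescence (488 nm excitation, 500-530 nm channel) was read by laser-scanning cytometry and normalized to 20 uM Triacsin C.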

[11] = target: Dual specificity protein kinase CLK4 (Homo sapiens) (UniProt Q9HAZ1); experiment: qHTS Assay for Inhibitors of CDC-like Kinase 4 (Kinase-Glo Assay) (AID 1770); settings: recombinant Clk4, Kinase-Glo ATP depletion luminescence; series mostly up to 66.7 µM; also: nearly all actives have a fitted effect of over 65% in size; also: potency is read from the fitted curve at half-maximal effect
In short: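 Recombinant human Clk4 (25 nM) phosphorylated RS repeat peptide (100 uM) with 1 uM ATP in Tris pH 7.5/MgCl2/EGTA/DTT/Triton buffer for 4.5 h at room temperature. Residual ATP was quantified by Kinase-Glo luciferase luminescence.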

[12] = target: Dual specificity protein kinase CLK4 (Homo sapiens) (UniProt Q9HAZ1); experiment: qHTS Assay for Inhibitors of CDC-like Kinase 4 (ADP-Glo Assay) (AID 1771); settings: recombinant CLK4, ADP-Glo luminescence; series mostly up to 80 µM; also: potency is read from the fitted curve at half-maximal effect; nearly all actives have a fitted effect of over 70% in size
In short: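 In this ADP-Glo format, 1 uM ATP and 100 uM RS peptide served as substrates for 25 nM Clk4 in Mg2+/EGTA/DTT/Triton buffer; reactions ran 1 hr at room temperature before luminescent ADP quantification.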

[13] = target: Ubiquitin carboxyl-terminal hydrolase 1 (Homo sapiens) (UniProt O94782); experiment: Inhibitors of USP1/UAF1: Pilot qHTS (AID 504865); settings: purified USP1/UAF1, Ub-rhodamine cleavage fluorescence; series mostly up to 54.9 µM;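 also: rhodamine fluorescence freed from ubiquitin-rhodamine substrate followed over time; top concentration of the series differs between compounds; % is scaled to controls: 0 for no effect and ±100 for the full control effect; nearly all actives have a fitted effect of over 35% in size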
In short: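 USP1/UAF1 complex (1nM) preincubated with compound 15 min at room temperature, then Ub-Rho substrate (150nM final) added. Fluorescence read kinetically at 480/540 nm, 6 reads every 60 seconds. Buffer: 50mM HEPES pH 7.8, 0.5mM EDTA, 0.1 mg/ml BSA, 1mM TCEP, 0.01% Tween-20.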

[14] = Primary qHTS for small molecule stabilizers of the endoplasmic reticulum resident proteome: Secreted ER Calcium Modulated Protein (SERCaMP) assay (AID 1508630); settings: SH-SY5Y GLuc-SERCaMP (Gaussia luciferase released on ER calcium loss) secretion, thapsigargin, luminescence; series mostly up to 38.4 µM; also: % is scaled to controls: 0 for no effect and ±100 for the full control effect
In short: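 The SH-SY5Y reporter protocol was run at 3 concentrations up to 38.3 uM (primary) or 11 concentrations (follow-up): 16 h compound, 100 nM thapsigargin for 4 h, then extracellular luciferase luminescence.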

[15] = target: Dual specificity protein kinase CLK4 (Homo sapiens) (UniProt Q9HAZ1); experiment: qHTS Assay for Inhibitors of CDC-like Kinase 4 (ADP-FP Assay) (AID 1795); settings: Transcreener ADP fluorescence polarization; series mostly up to 50 µM; also: % is scaled to controls: 0 for no effect and ±100 for the full control effect; nearly all actives have a fitted effect of over 60% in size
In short: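 Recombinant human Clk4 (6.25 nM) phosphorylated RS repeat peptide (100 uM) with 1 uM ATP in Tris pH 7.5/MgCl2/EGTA/DTT/Triton buffer for one hour. ADP was quantified by Transcreener competitive fluorescence polarization against an ADP calibration curve.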

[16] = NFAT Signaling Pathway (AID 444; active = well fitted curve in either direction with a large enough effect, not every such curve was filed as active); settings: Jurkat NFAT-bla M1, carbachol, beta-lactamase ratio, 5 h; at 7.69 µM (top of the series) unless noted
In short: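 Jurkat cells carrying an NFAT-driven β-lactamase reporter and co-transfected muscarinic M1 receptor were treated with compound plus carbachol (1 uM final, an EC50 level) for 5 h at 37 °C. CCF4 loading followed for 1 h at RT; 460/530 nm ratio gave %activity.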

[17] = target: Cytochrome P450 3A4 (Homo sapiens) (UniProt P08684); experiment: qHTS Assay for Inhibitors and Substrates of Cytochrome P450 3A4 (AID 884); settings: recombinant CYP3A4, Luciferin-PPXE luminescence; series mostly up to 57.1 µM; also: potency is read from the fitted curve at half-maximal effect; nearly all actives have a fitted effect of over 50% in size
In short: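 Luminescent readout of luciferin produced by CYP3A4 (20 nM) dealkylation of Luciferin-PPXE, 25 uM (its KM). NADPH-driven reaction ran 60 min at RT after 10 min compound preincubation; data scaled to 57 uM ketoconazole as 100% inhibition.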

[18] = target: Cytochrome P450 2C19 (Homo sapiens) (UniProt P33261); experiment: qHTS Assay for Inhibitors and Substrates of Cytochrome P450 2C19 (AID 899); settings: recombinant CYP2C19, luciferin-H EGE luminescence; series mostly up to 57.1 µM; also: potency is read from the fitted curve at half-maximal effect; nearly all actives have a fitted effect of over 60% in size
In short: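 NADPH-dependent conversion of Luciferin-H EGE (10uM, at KM) by 5nM enzyme in 50mM KPO4, 60 min at 37C following 10 min compound preincubation. Stopped with luciferin detection buffer; luminescence read after 20 min.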

[19] = measured here: cell count channel max response
[20] = measured here: lipid channel max response

Cytochrome P450 1A2 (Homo sapiens), sequence (P05177 whole entry, looked up): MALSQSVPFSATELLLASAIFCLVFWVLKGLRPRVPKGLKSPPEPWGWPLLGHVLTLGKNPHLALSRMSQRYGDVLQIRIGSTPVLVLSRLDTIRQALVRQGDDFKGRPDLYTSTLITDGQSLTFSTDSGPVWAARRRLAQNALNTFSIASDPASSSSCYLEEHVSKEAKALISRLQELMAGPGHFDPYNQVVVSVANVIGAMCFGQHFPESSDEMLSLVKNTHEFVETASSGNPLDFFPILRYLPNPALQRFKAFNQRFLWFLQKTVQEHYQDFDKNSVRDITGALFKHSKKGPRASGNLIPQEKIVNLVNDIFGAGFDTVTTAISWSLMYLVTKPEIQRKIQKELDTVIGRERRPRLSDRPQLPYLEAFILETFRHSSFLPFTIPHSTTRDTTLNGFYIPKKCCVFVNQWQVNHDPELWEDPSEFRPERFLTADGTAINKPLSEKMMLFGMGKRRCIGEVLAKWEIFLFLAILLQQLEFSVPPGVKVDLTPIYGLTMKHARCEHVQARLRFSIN
Dual specificity protein kinase CLK4 (Homo sapiens), sequence (Q9HAZ1 whole entry, looked up): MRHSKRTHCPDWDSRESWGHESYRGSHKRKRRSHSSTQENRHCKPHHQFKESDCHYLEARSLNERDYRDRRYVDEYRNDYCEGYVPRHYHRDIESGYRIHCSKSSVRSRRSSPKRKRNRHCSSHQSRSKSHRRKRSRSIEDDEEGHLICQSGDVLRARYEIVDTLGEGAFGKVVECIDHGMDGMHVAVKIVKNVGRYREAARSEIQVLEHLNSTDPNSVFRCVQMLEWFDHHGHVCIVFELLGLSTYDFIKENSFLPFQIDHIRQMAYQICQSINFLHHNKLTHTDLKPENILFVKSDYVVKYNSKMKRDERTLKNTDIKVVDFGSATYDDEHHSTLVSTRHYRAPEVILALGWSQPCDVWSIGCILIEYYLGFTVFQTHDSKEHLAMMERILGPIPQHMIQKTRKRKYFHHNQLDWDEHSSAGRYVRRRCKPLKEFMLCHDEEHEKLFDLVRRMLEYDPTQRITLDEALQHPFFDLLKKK
Glucocorticoid receptor (Homo sapiens), sequence (P04150 whole entry, looked up, the tested form may be a part): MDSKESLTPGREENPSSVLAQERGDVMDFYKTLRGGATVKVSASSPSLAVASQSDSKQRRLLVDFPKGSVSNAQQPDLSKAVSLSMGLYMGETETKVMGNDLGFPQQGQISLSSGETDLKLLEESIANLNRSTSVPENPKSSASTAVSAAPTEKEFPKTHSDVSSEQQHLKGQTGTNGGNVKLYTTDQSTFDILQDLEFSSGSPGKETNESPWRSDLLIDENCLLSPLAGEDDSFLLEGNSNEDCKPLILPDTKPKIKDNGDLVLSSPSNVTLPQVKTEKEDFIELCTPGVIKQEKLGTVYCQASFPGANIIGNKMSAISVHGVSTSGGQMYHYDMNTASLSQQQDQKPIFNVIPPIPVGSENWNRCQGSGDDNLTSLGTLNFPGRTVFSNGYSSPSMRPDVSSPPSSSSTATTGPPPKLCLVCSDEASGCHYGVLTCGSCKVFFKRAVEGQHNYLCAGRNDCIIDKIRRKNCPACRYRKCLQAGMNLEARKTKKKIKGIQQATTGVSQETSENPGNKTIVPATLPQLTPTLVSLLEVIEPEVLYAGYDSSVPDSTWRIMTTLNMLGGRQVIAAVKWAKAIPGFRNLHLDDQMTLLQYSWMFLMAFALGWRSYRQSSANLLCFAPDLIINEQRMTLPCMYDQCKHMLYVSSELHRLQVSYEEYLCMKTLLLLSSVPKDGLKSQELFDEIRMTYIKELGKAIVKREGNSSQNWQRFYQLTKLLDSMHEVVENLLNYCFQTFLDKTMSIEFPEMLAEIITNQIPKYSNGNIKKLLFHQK
Cytochrome P450 3A4 (Homo sapiens), sequence (P08684 whole entry, looked up): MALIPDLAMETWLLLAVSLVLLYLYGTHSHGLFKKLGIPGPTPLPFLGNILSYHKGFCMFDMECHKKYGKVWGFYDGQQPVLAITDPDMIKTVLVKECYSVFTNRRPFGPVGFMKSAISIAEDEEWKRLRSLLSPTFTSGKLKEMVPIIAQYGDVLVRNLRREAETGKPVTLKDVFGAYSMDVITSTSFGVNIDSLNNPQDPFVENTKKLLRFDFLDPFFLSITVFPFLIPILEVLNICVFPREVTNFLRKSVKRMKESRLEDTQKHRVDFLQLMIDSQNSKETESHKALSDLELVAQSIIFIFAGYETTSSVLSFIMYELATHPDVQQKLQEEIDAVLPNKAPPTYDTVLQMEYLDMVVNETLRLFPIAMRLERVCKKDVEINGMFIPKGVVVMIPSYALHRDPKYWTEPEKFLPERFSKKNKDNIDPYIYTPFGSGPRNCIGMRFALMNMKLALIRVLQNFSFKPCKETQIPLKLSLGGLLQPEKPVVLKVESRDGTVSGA
3',5'-cyclic-AMP phosphodiesterase 4B (Homo sapiens), sequence (Q07343 whole entry, looked up): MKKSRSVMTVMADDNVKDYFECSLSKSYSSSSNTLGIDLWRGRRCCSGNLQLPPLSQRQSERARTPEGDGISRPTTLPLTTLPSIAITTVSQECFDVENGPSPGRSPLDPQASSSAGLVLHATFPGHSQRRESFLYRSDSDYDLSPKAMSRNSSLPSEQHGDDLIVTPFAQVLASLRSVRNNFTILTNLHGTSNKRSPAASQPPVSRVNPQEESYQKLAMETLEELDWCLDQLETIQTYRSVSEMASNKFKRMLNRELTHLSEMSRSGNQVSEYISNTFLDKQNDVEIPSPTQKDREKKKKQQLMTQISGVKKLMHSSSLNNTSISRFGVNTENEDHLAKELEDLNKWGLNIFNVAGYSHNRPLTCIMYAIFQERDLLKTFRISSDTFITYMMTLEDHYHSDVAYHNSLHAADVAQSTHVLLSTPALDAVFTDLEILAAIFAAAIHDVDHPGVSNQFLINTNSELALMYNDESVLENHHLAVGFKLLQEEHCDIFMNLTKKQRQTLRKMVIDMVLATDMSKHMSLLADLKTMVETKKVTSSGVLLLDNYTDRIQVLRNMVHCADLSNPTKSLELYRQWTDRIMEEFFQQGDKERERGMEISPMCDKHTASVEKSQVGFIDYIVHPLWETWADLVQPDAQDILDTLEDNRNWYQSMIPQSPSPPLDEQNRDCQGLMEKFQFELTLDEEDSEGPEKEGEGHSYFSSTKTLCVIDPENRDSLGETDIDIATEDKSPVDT
Ubiquitin carboxyl-terminal hydrolase 1 (Homo sapiens), sequence (O94782 whole entry, looked up): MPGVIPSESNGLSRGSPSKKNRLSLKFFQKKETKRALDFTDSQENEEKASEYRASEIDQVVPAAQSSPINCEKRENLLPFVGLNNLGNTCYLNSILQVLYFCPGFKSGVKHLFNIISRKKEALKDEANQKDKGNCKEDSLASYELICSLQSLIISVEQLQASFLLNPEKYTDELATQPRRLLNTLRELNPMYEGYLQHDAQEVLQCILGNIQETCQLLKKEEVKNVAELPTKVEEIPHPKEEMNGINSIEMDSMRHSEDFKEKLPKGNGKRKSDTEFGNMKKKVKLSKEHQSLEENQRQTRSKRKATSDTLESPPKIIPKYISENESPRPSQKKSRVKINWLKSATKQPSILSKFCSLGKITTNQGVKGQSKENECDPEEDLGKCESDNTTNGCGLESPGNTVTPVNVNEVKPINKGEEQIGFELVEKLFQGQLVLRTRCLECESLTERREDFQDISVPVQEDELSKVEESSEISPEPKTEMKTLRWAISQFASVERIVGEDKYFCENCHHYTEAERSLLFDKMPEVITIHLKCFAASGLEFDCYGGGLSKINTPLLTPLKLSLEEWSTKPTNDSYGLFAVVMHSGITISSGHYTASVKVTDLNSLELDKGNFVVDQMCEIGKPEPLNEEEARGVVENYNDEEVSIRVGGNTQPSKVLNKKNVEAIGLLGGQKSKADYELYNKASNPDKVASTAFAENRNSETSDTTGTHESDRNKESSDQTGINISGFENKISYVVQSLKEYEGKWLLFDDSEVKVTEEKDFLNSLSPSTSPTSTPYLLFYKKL
Lysosomal acid glucosylceramidase (Homo sapiens), sequence (P04062 whole entry, looked up): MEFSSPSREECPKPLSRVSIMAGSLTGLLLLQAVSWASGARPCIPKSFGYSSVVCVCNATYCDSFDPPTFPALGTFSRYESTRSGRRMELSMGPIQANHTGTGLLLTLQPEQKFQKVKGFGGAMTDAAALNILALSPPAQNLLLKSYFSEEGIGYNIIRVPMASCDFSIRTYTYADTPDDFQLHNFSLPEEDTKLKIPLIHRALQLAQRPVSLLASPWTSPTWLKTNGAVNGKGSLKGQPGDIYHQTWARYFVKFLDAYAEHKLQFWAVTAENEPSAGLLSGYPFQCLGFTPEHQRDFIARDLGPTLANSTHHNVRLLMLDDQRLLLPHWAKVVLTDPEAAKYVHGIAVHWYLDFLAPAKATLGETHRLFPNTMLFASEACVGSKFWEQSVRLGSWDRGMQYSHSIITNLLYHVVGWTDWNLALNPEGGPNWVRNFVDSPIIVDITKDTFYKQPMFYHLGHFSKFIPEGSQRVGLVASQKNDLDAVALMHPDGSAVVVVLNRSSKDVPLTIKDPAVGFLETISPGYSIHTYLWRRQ
Cytochrome P450 2C19 (Homo sapiens), sequence (P33261 whole entry, looked up): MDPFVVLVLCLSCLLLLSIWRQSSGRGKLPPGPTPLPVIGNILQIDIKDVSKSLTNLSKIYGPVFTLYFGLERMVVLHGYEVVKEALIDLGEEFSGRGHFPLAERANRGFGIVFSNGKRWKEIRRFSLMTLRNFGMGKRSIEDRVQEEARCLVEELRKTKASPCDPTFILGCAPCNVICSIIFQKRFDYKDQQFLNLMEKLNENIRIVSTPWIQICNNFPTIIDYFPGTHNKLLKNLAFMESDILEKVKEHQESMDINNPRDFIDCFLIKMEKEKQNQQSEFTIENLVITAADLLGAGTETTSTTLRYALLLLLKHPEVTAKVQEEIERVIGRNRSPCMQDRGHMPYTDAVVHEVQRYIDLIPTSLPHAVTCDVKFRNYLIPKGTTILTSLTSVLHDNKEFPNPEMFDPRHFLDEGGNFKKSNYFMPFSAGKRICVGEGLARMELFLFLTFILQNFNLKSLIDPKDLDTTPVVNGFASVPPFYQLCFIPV

CS(=O)(=O)Nc1cccc(-c2ccc3ncnc(NCCN4CCOCC4)c3c2)c1
Potency [1]: > 11.4 µM (inactive)
activity change, negative = inhibition [2]: -17.6% (inactive)
Potency [3]: 25.1 µM (active)
activity, negative = inhibition [4]: 2.22% (inactive)
Potency [5]: > 46 µM (inactive)
Potency [6]: > 46 µM (inactive)
outcome [7]: inactive
Potency [8]: inactive
Potency [9]: inactive
activity change, negative = inhibition [10]: -0.458% (inactive)
max response [10, 19]: -4.37%
max response [10, 20]: -8.3%
Potency [11]: 8.91 µM (active)
Potency [12]: 8.91 µM (active)
Potency [13]: inactive
Potency [14]: inactive

CC(=O)NCCNc1cc(-c2ccccc2C)ncn1
Potency [1]: > 11.4 µM (inactive)
activity change, negative = inhibition [2]: 12% (inactive)
Potency [3]: 15.8 µM (active)
activity, negative = inhibition [4]: 16.5% (inactive)
Potency [5]: > 46 µM (inactive)
Potency [6]: > 46 µM (inactive)
outcome [7]: inactive
Potency [8]: inactive
activity change, negative = inhibition [10]: 3.34% (inactive)
max response [10, 19]: 16.2%
max response [10, 20]: 17.3%
Potency [11]: inactive
Potency [15]: inactive
Potency [13]: inactive
Potency [14]: inactive

c1csc(CNc2ccnc(-c3ccoc3)n2)c1
Potency [1]: > 11.4 µM (inactive)
activity change, negative = inhibition [2]: 8.64% (inactive)
Potency [3]: 1 µM (active)
activity change, negative = inhibition [16]: -0.203% (inactive)
activity, negative = inhibition [4]: 10.3% (inactive)
Potency [5]: > 46 µM (inactive)
Potency [6]: > 46 µM (inactive)
outcome [7]: inactive
Potency [17]: 7.94 µM (active)
Potency [9]: inactive
activity change, negative = inhibition [10]: 5% (inactive)
max response [10, 19]: 21.1%
max response [10, 20]: 20.9%
Potency [11]: inactive
Potency [15]: inactive
Potency [13]: inactive
Potency [14]: inactive

COCCNc1ncnc2ccc(-c3cccnc3)cc12
Potency [1]: > 11.4 µM (inactive)
Potency [3]: 0.2 µM (active)
activity, negative = inhibition [4]: 18% (inactive)
Potency [5]: > 46 µM (inactive)
Potency [6]: > 46 µM (inactive)
outcome [7]: inactive
Potency [8]: inactive
Potency [9]: inactive
activity change, negative = inhibition [10]: 5.11% (inactive)
max response [10, 19]: -1.43%
max response [10, 20]: -8.04%
Potency [11]: 12.6 µM (active)
Potency [12]: 12.6 µM (active)
Potency [13]: inactive
Potency [14]: inactive

FC(F)(F)c1ccccc1-c1ccc2ncnc(NCc3cccnc3)c2c1
Potency [1]: > 11.4 µM (inactive)
activity change, negative = inhibition [2]: 5.26% (inactive)
Potency [3]: 1 µM (active)
activity change, negative = inhibition [16]: 21.5% (inactive)
activity, negative = inhibition [4]: -18.4% (inactive)
Potency [5]: > 46 µM (inactive)
Potency [6]: > 46 µM (inactive)
outcome [7]: inactive
Potency [17]: 1.58 µM (active)
Potency [9]: inactive
Potency [18]: 0.0079 µM (active)
activity change, negative = inhibition [10]: -7.13% (inactive)
max response [10, 19]: 9.95%
max response [10, 20]: 2.08%
Potency [11]: inactive
Potency [15]: inactive
Potency [13]: inactive
Potency [14]: inactive

O=c1cnc2cnc(Nc3ccccc3)nc2n1Cc1cccs1
Potency [1]: > 11.4 µM (inactive)
Potency [3]: 1 µM (active)
Potency [5]: > 9.22 µM (inactive)
Potency [6]: > 46 µM (inactive)
outcome [7]: inactive
Potency [9]: inactive
activity change, negative = inhibition [10]: 1.01% (inactive)
max response [10, 19]: 12.8%
max response [10, 20]: 12.5%
Potency [11]: 1.41 µM (active)
Potency [12]: 2 µM (active)
Potency [13]: inactive
Potency [14]: inactive
